Here are results for seven molecules from PubChem BioAssay (NCATS).

Inconclusive results are not listed. Active and inactive are the calls of the source. Unless noted, calls come from the whole dose curve; as a rule, active = well fitted curve in the direction sought with a large enough effect; inconclusive = small, poorly fitted or top-dose-only effect, or another doubt; inactive = no such curve, though single readings can be large; an effect the other way counts as inactive or inconclusive. A value given as a limit tells only on which side of the number the result lay.

A short description of assay [1]: Cell Viability - HepG2 (AID 433; calls by dose curve;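 note: potency is the fitted concentration of half-maximal effect; cells exposed to compound for 40 hours; potency for ATP loss meaning cytotoxicity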). Particulars: qHTS. Summed up: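 HepG2 hepatocellular carcinoma cells (1500/well) were treated with compounds for 40 h at 37 °C in complete medium; intracellular ATP was read by CellTiter-Glo luminescence. Data were normalized to DMSO and 100 uM tamoxifen, and AC50 came from Hill fits.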
For orientation: qHTS replaces the single test concentration by a dilution series.

A short description of assay [2]: Cell Viability - Mesenchymal (AID 546).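 Note: cells exposed to compound for 40 hours before reading.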 As to conditions: mesenchymal cells viability, qHTS; activity change, negative = cytotoxicity: at 91.7 µM (top of the series). Put shortly:
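In this qHTS cytotoxicity format, glomerulus-derived human mesenchymal kidney cells received compound for 40 hr, then luciferase-based ATP quantitation. Concentration-response data were fitted with the Hill equation.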

A short description of assay [3]: Cellular Toxicity (caspase-3) Jurkat (AID 655).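 Note: cells exposed to compound for 16 h at 37 °C before reading.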 Note: potency is the fitted concentration of half-maximal effect. Particulars: Jurkat caspase-3 activation, luminescence; caspase-3 activation: at 92.2 µM (top of the series), DMSO = 0%, tamoxifen = 100%. Put shortly:
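Jurkat cells (5000/well) in complete medium were treated with compounds for 16 hr at 37 °C, then Caspase-Glo 3/7 luminescence was read after 20 min at room temperature. Data normalized to DMSO (basal) and 100 uM tamoxifen (100%); AC50 from Hill fit.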

A short description of assay [4]: Cell Viability - LYMP1-002 - Assay at 16 hr (AID 948).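 For activity change, negative = cytotoxicity: 0% = DMSO alone and full effect = 92 µM tetraoctylammonium bromide.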 Note: potency is the fitted concentration of half-maximal effect. Put shortly:
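Human lymphoblastoid cells (LYMP1-002), 2500/well, were preincubated 5 hr at 37 C, then exposed to compounds for 16 hr at 37 C in complete medium. Cellular ATP was read by CellTiter-Glo luminescence after 30 min at room temperature; AC50 from Hill fits.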

Assay [5] can be described thus: Cell Viability - LYMP2-003 (AID 965).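 For activity change, negative = cytotoxicity: 0% = DMSO only and full effect = 92 µM tetraoctylammonium bromide.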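 Note: cells exposed to compounds for 24 h before reading; nearly all actives have a fitted effect of over 50% in size.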 Note: potency is the fitted concentration of half-maximal effect. Put shortly: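 Human lymphoblastoid cells (2500/well) were pre-incubated 5 hr at 37 C, then exposed to compounds over a concentration range for 24 hr at 37 C. Intracellular ATP was read by CellTiter-Glo luminescence; AC50 came from Hill-equation fits.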
Assay [6] can be described thus: Cell Viability - LYMP2-011 (AID 969). Note: nearly all actives have a fitted effect of over 60% in size. Note: potency is the fitted concentration of half-maximal effect. Summed up:
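In this qHTS cytotoxicity format, compounds are tested across concentrations on human lymphoblastoid cells in complete medium for 24 hours at 37 C. Viability is taken as cellular ATP measured by luciferase luminescence.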

Assay [7] in a line: Cell Viability - LYMP2-013 (AID 970). Note: nearly all actives have a fitted effect of over 55% in size. Note: potency is the fitted concentration of half-maximal effect. Put shortly: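 Cytotoxicity is scored as a concentration-dependent drop in intracellular ATP in human lymphoblastoid cells after 24 hr compound exposure at 37 C. ATP is quantified by luciferase luminescence, and AC50 values come from Hill-equation modeling.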
Assay [8] in a line: Cell Viability - LYMP2-021 (AID 974). For activity change, negative = cytotoxicity: % is set by controls: 0 for no effect and ±100 for the full control effect.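 Note: compound exposure lasts 24 hours at 37 °C; nearly all actives have a fitted effect of over 55% in size.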 Note: potency is the fitted concentration of half-maximal effect. Put shortly: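 Loss of cellular ATP, measured with a luciferase-based CellTiter-Glo readout, serves as the toxicity signal in human lymphoblastoid cells treated for 24 hours at 37 C. Potency is reported as AC50 from a standard Hill model.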
Assay [9] is described as follows: Cell Viability - LYMP2-008 (AID 980). For activity change, negative = cytotoxicity: % is set by controls: 0 for no effect and ±100 for the full control effect. Note: nearly all actives have a fitted effect of over 60% in size. Note: potency is the fitted concentration of half-maximal effect. Put shortly: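 Cells seeded at 2500/well and rested 5 hr at 37 C; compounds added over a concentration range and incubated 24 hr at 37 C; CellTiter-Glo added, 30 min at room temperature; luminescence read and AC50 fitted with Hill model.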
Assay [10] is described as follows: Cell Viability - LYMP2-012 (AID 982).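 For activity change, negative = cytotoxicity: 0% = DMSO only and full loss = 92 µM tetraoctylammonium bromide.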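 Note: cellular ATP by luciferase luminescence where a drop means cytotoxicity; cells exposed to compound for one day before reading; nearly all actives have a fitted effect of over 55% in size.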 Note: potency is the fitted concentration of half-maximal effect.
A short description of assay [11]: Cell Viability - LYMP2-014 (AID 983).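 For activity change, negative = cytotoxicity: plate controls were DMSO only for no effect and 92 µM tetraoctylammonium bromide for full effect.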 Note: nearly all actives have a fitted effect of over 50% in size. Note: potency is the fitted concentration of half-maximal effect. Put shortly:
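Cells are plated at 2500/well and left 5 hr at 37 C. Compounds are added across a concentration range and incubated 24 hr at 37 C in complete medium. CellTiter-Glo is added, and luminescence is read after 30 min at room temperature.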

A short description of assay [12]: Cell Viability - LYMP2-020 (AID 986). Note: nearly all actives have a fitted effect of over 55% in size. Note: potency is the fitted concentration of half-maximal effect. Summed up:
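Seed 2500 cells per well and incubate 5 hr at 37 C. Add compounds at a concentration series and incubate 24 hr at 37 C. Add CellTiter-Glo, wait 30 min at RT, read luminescence, and fit a Hill curve for AC50.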

Assay [13] can be described thus: Cell Viability - LYMP2-024 (AID 988).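 For activity change, negative = cytotoxicity: plate controls were DMSO only for no effect and 92 µM tetraoctylammonium bromide for full effect.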 Note: nearly all actives have a fitted effect of over 60% in size. Note: potency is the fitted concentration of half-maximal effect. Put shortly: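 qHTS cytotoxicity, human lymphoblastoid line, complete medium; 24 h cpd treatment, 37 C; CellTiter-Glo ATP luminescence readout; tetraoctylammonium bromide positive control; AC50 via Hill fit.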
The nature of assay [14]: Cell Viability - LYMP1-002 - Assay at 40 hr (AID 994). Note: nearly all actives have a fitted effect of over 60% in size. Note: potency is the fitted concentration of half-maximal effect. Put shortly: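 Cells are plated at 2500 per well and rested 5 hr at 37 C. Compounds are added and incubated 40 hr at 37 C. CellTiter-Glo reagent is added for 30 min at room temperature before luminescence is read.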
The nature of assay [15]: qHTS assay for environmental chemicals that activate the Aryl hydrocarbon Receptor (AhR) signaling pathway (AID 651777). Note: % of control where 0% means no effect; nearly all actives have a fitted effect of over 15% in size. As to conditions: 1A2-DRE human hepatoma cells, luciferase, 24 h; activation: stronger effect = higher value. Summed up:
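Induction of CYP1A2 transcription through AhR is detected by luciferase in 1A2-DRE hepatoma cells. Compounds or DMSO act for 24 hr at 37 C before a 30 min One-Glo step at room temperature.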

Assay [16] can be described thus: Cell Viability - LYMP2-002 (AID 977).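 Note: compound exposure lasted 24 h at 37 °C; plate controls were DMSO only for no effect and 92 µM tetraoctylammonium bromide for full effect.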 Put shortly: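 In this qHTS viability screen, 2500 human lymphoblastoid cells per well receive compound for 24 hr at 37 C, and luciferase-based ATP luminescence gives the viability signal. Tetraoctylammonium bromide serves as positive control.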
A short description of assay [17]: Cell Viability - LYMP2-016 (AID 984). Summed up:
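Human lymphoblastoid cells (LYMP2-016), 2500/well in complete medium, preincubated 5 hr at 37 C, then compound-treated 24 hr at 37 C. Intracellular ATP read by CellTiter-Glo luminescence after 30 min at room temperature; AC50 from Hill-equation concentration-response fits.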

A short description of assay [18]: Cell Viability - LYMP2-026 (AID 989). Note: % is set by controls: 0 for no effect and ±100 for the full control effect; nearly all actives have a fitted effect of over 50% in size. Summed up:
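Cells are seeded at 2500 per well and held 5 hr at 37 C. Compounds are added in concentration series for 24 hr, then CellTiter-Glo reagent is applied and luminescence read.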

A short description of assay [19]: qHTS assay for small molecule antagonists of retinoid X receptor alpha signaling (AID 588546; active = well fitted inhibition curve with a large enough effect in the signal ratio, with a control signal flat, not every such curve was filed as active; the % refers to the signal ratio;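 note: cells stimulated with 9-cis-retinoic acid as agonist; % is set by controls: 0 for no effect and ±100 for the full control effect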). As to conditions: HEK293T RXRa-UAS-bla, beta-lactamase ratio, antagonist mode; measured here: W530 green channel, cytotoxicity proxy. Summed up: (§1)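 Beta-lactamase reporter inhibition, read as CCF4 fluorescence ratio (ex 405, em 460/530 nm) after 2 h at RT. HEK293T UAS-bla cells, 2500/well, were stimulated with 9-cis-RA at 500 or 100 nM final alongside test compound for 18 h at 37 C.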

The target in assay [20] is Retinoic acid receptor RXR-alpha (Homo sapiens) (UniProt P19793). Described as above. Particulars: HEK293T RXRa-UAS-bla, beta-lactamase ratio, antagonist mode. Put shortly: as §1
Sequence of Retinoic acid receptor RXR-alpha (Homo sapiens) (P19793 whole entry, looked up): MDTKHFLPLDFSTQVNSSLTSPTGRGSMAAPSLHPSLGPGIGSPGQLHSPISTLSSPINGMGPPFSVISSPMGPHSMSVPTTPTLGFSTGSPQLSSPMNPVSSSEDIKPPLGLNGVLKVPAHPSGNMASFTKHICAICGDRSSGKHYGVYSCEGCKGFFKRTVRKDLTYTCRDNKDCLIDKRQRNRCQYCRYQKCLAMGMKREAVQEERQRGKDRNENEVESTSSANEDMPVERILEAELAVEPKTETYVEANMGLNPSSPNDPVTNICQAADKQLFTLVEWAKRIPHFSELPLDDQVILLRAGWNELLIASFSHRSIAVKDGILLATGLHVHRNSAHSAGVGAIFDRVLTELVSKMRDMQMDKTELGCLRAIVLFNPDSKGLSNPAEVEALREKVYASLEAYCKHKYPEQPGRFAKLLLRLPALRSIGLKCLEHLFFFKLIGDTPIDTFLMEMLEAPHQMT

For `C=C1CC[C@H](O)C/C1=C/C=C1\CCC[C@]2(C)[C@@H]([C@H](C)CCCC(C)C)CC[C@@H]12`, the Potency in assay [1] was > 92 µM (inactive); in [3] it was 31.6 µM (active); in [4], 50.1 µM (active); in [5] it was 39.8 µM (active); in assay [6] it was 50.1 µM (active); in [7], 50.1 µM (active). Moreover, the Potency in assay [8] was 39.8 µM (active); in assay [9], 50.1 µM (active); in assay [10], 50.1 µM (active); in assay [11], 50.1 µM (active); in assay [12], 50.1 µM (active); in assay [13], 39.8 µM (active). Moreover, in assay [14], the Potency is 50.1 µM (active). The activity change, negative = cytotoxicity in assay [2] was -102% (active). Further, the activation in [15] is 5.81% (inactive).

As for `Nc1ccc(N=Nc2ccccc2)c(N)c1`, the Potency in assay [1] is > 92 µM (inactive). Moreover, the Potency entry in assay [3], in [4], in assay [5], in [6], in [7] and in assay [8] was “inactive” in each case. Moreover, the Potency result in assay [16], in [9], in assay [10], in [11], in assay [17] and in [12] was “inactive” in each case. For the same molecule, the Potency entry in assay [13], in [18] and in [14] was “inactive” in each case. Besides, the max response in [19] is -9.61%; in assay [20] it was -15% (inactive).

As for `Brc1cc(Br)c(Oc2cc(Br)c(Br)cc2Br)cc1Br`, in assay [1], the Potency is > 92 µM (inactive). Further, the Potency entry in assay [2], in assay [3], in [4], in [5], in assay [6] and in assay [7] was “inactive” each time. The Potency entry in [8], in assay [16], in assay [9], in assay [10], in [11] and in [17] was “inactive” throughout. The Potency result in assay [12], in [13], in assay [18] and in assay [14] was “inactive” throughout. The activation in assay [15] was -1.17% (inactive).

Regarding `CC(C)(C)C(=O)C1C(=O)c2ccccc2C1=O`, the Potency entry in assay [2], in assay [3], in [4], in assay [5], in [6] and in [7] was “inactive” each time. The Potency entry in assay [8], in assay [16], in [11], in assay [17], in assay [12] and in assay [13] was “inactive” each time. The Potency result in [18] and in assay [14] was “inactive” each time. Besides, the activation in [15] is 5.77% (inactive).

`C=CC(=O)CC`: the Potency in assay [1] is > 92 µM (inactive). The Potency result in [2], in [3], in assay [4], in assay [5], in assay [6] and in assay [7] was “inactive” in each case. In addition, the Potency result in assay [8], in assay [16], in assay [9], in assay [10], in assay [11] and in assay [17] was “inactive” each time. Besides, the Potency entry in assay [12], in assay [13], in assay [18] and in assay [14] was “inactive” each time. The max response in assay [19] was 8.25%; in assay [20], 10.2% (inactive). In assay [15], the activation was 1.17% (inactive).

`O=C1c2ccccc2C(=O)C1(O)O`: the Potency was > 92 µM (inactive) in assay [1], 31.6 µM (active) in assay [3] and 50.1 µM (active) in assay [5]. For the same molecule, the Potency result in assay [2], in assay [4], in assay [6], in assay [8], in assay [16] and in assay [9] was “inactive” each time. Also, the Potency entry in assay [11], in assay [17], in assay [12], in assay [18] and in [14] was “inactive” each time. Further, the max response was -5.61% in assay [19] and 29.7% (inactive) in assay [20]. In [15], the activation was -0.0089% (inactive).

In the case of `Cc1ccccc1OCC1CO1` (stereo not drawn), the Potency in [1] was > 92 µM (inactive). For the same molecule, the Potency entry in [2], in [3], in assay [4], in assay [5], in [6] and in assay [7] was “inactive” each time. For the same molecule, the Potency result in assay [8], in assay [16], in [9], in assay [10], in [11] and in assay [17] was “inactive” throughout. In addition, the Potency result in [12], in assay [13], in [18] and in assay [14] was “inactive” throughout. For the same molecule, the max response in assay [19] is -1.65%; in [20], 0.471% (inactive). Further, the activation in assay [15] was -0.0777% (inactive).
